NR2F2 inh – blocks human COUP-TFII nuclear receptor. P24468. AID 686940. HEK293T NGFI-A luciferase reporter, luminescence. 370,000 tested, 0.7% active. inhibition, % at 8.6 µM;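 active = inhibition above a per-plate cutoff, mean inhibition of test wells between control levels plus 3 SD, cut at about 38% in these data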;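 note: cells cotransfected with COUP-TFII expression vector driving the NGFI-A reporter; 0% = median of COUP-TF2 test wells and 100% = reporter-only cells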
Target sequence (P24468 whole entry, looked up): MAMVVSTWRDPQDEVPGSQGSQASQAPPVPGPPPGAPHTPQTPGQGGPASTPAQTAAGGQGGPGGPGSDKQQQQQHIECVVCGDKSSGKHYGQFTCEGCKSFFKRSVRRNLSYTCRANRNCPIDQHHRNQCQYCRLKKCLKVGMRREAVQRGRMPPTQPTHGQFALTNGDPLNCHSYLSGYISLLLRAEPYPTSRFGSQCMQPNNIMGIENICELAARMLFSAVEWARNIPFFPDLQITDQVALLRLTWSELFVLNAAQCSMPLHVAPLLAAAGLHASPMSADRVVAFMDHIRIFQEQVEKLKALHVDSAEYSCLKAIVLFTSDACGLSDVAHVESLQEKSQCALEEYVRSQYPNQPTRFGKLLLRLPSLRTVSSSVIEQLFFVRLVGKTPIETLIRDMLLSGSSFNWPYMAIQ
NR5A2 inv ag – NR5A2 inverse agonism in reporter assay. HEK293T StAR-luciferase reporter, LRH-1 transfected, 24 h. inhibition, % at 3.6 µM. 360,000 tested, 0.13% active. AID 602396. O00482;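 active = inhibition above the mean inhibition of all tested compounds plus 3 SD, cut at about 73% in these data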;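 note: 0% = DMSO wells and 100% = reporter-only cells lacking LRH-1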
SRC2 inh – inhibits human steroid receptor coactivator 2; Q15596; HEK293 GAL4-SRC2 luciferase reporter, luminescence; inhibition, % at 9 µM; 370,000 tested, 0.17% active; AID 651957;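 active = inhibition above the mean inhibition of all tested compounds plus 3 SD, set per campaign, cut at about 52% in these data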;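 note: 0% = DMSO treated cells and 100% = cells given Gossypol at 36 µM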
NCOA3 inh – inhibits human SRC3 coactivator. AID 588352. inhibition, % at 3.6 µM. 360,000 tested, 0.17% active. HEK293 GAL4-SRC3 luciferase reporter, luminescence. Q9Y6Q9;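 active = inhibition above a per-campaign cutoff, the mean of all compounds plus 3 SD, cut at about 60% in these data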;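 note: 0% = DMSO-treated cells and 100% = gossypol-treated cells at 36 µM; higher means less SRC3-driven luciferase light from the GAL4 reporter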
GalR3 antag – antagonists of human GalR3. HEK293 GalR3-CNG cAMP membrane potential fluorescence; galR3 body fused to GalR1 C-terminus. O60755. inhibition, % at 3 µM. 360,000 tested, 0.44% active;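 active = inhibition above the screen-wide average plus 3 SD, cut at about 13% in these data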;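 note: forskolin and galanin both at EC90 stimulate the cells; cAMP rise reported by CNG channel membrane potential dye signal; 0% = forskolin plus galanin with DMSO and 100% = forskolin alone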
Target sequence (O60755 1-299 limits assumed): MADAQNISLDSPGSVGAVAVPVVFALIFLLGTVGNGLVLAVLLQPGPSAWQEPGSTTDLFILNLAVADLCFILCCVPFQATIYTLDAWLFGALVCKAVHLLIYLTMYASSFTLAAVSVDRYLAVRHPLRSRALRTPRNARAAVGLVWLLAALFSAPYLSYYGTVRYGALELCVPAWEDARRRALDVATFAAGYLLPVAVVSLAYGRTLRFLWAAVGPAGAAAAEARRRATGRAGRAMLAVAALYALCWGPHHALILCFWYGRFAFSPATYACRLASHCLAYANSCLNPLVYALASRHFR
SRC1 inh – inhibitors of human steroid receptor coactivator 1 (SRC1). HEK293 GAL4-SRC1 luciferase reporter, luminescence. inhibition, % at 3.6 µM. 360,000 tested, 0.12% active. Q15788;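 active = inhibition above the campaign mean plus 3 SD, with each screening campaign given its own cutoff, cut at about 60% in these data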;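 note: 0% = DMSO treated cells and 100% = gossypol at 36 µM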
GalR3 conf – GalR3 (human) antagonism, confirmation. AID 652245. shares compounds with GalR3 antag. 1,600 tested, 59% active. inhibition, % at 3 µM. HEK293 GalR3 CNG cAMP biosensor, membrane potential fluorescence; galR3 fused to GalR1 carboxy tail; challenged with forskolin and galanin at EC90;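 active = inhibition above the primary screen's cutoff, the mean inhibition of all screened compounds plus 3 SD, cut at about 13% in these data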;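 note: 0% = forskolin plus galanin and 100% = forskolin alone with DMSO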
CNG parental – parental cell agonism counter-screen for GalR3 antagonists | shares compounds with GalR3 antag | HEK293-CNG parental cells, cAMP membrane potential fluorescence; normalised: DMSO wells 0%, forskolin wells 100% | activation, % at 3 µM | 1,600 tested, 10% active; in the data active = activation above about 1.3%
* marks the source's active call; other numbers are inactive results; · = no result shown. Shown are actives, neighbours in structure and some others; about 1.1% of the full set was active somewhere.

SMILES	NR2F2 inh	NR5A2 inv ag	SRC2 inh	NCOA3 inh	GalR3 antag	SRC1 inh	GalR3 conf	CNG parental
C[C@H](NS(=O)(=O)c1ccc([N+](=O)[O-])cc1)C(=O)NCCNC(=O)[C@@H](C)NS(=O)(=O)c1ccc([N+](=O)[O-])cc1	-2.0	·	·	·	·	·	·	·
COC(=O)c1ccc(NC(=O)C(=O)c2cccn2C)cc1	-28.8	-146.7	-47.8	-130.2	·	-129.4	0.5	0.0
c1cncc(-c2nnc3sc(C4CCCCC4)nn23)c1	-13.9	1.9	-2.0	5.9	·	4.2	4.4	0.2
CC1=CC(=O)C(C(C)C)=C/C1=N/OC(=O)c1cccc([N+](=O)[O-])c1	17.0	26.0	26.6	16.8	-11.2	1.0	·	·
CCOC(=O)C(=Cc1ccc(OCc2ccc([N+](=O)[O-])cc2)c(OC)c1)C(=O)OCC	-18.9	-12.4	-11.5	-20.7	·	-26.2	4.6	-0.2
COC(=O)[C@]12C[C@H](CC(=O)NCCCCc3ccccc3)C(=O)N(Cc3ccccc3)C1=C[C@H](C(C)C)O[C@@H]2C1CC1	13.2	·	20.1	·	-8.1	·	·	·
CC(C)(C)OC(=O)/C=C/[C@H](CCCCl)Sc1ccc(C(C)(C)C)cc1	12.3	·	30.3	·	·	·	·	·
O=C(NS(=O)(=O)N1CCCC1)C1=C(N2CCCC2)COC1=O	-83.4	-15.8	10.9	2.3	·	-12.2	-0.5	0.1
CCCCC[C@H](O)/C=C/[C@H]1CCC(=O)[C@@H]1CCCCCCC(=O)N1CCCCC1CO (stereo partly drawn)	-8.4	18.4	10.6	29.3	79.2*	22.1	96.9*	-0.3
C/C(=C/C(=O)Nc1cccc(F)c1)N1CCCC1	6.8	2.3	-14.4	-16.2	17.5*	-15.2	-0.1	0.0
CCN(Cc1ccccc1)c1ccc(/C=N/NC(=O)c2cccc(S(=O)(=O)N3CCOCC3)c2)cc1	9.3	57.9	4.5	28.3	23.6*	-0.7	88.5*	-2.1
O=c1c2cccc3c2c(nn1CN1CCOCC1)-c1ccccc1-3	·	-20.4	·	-13.4	·	-7.2	·	·
CCn1c(C)cs/c1=N\S(=O)(=O)c1ccccc1	4.5	0.5	-10.8	-8.9	-7.2	0.7	·	·
CCN(CC)C(=O)Cn1c(C)c(/C=C/c2cc[n+](C)cc2)c2ccccc21	23.6	11.3	9.8	-1.0	-5.5	6.1	·	·
COC(=O)C1=C(C)N(C)C(=NCc2ccc3c(c2)OCO3)NC1c1ccc(F)cc1 (stereo not drawn)	-10.8	·	-8.0	·	-5.3	·	·	·
Cc1ccc(CNC(=O)c2nnn(CC(=O)Nc3cccc(C)c3C)c2N)cc1	4.5	8.7	-9.0	-13.4	-6.9	2.2	·	·
COC(=O)[C@]12C[C@H](CC(=O)NCc3ccc(C)o3)C(=O)N(Cc3ccc4c(c3)OCO4)C1=C[C@H](COCc1ccccc1)O[C@@H]2C	0.0	·	3.9	·	-7.6	·	·	·
O=C1c2ccccc2C(=O)N1CCC#Cc1ccc2cc(CCO)oc(=O)c2c1	-1.8	-15.5	-18.1	-8.7	13.2*	-7.1	4.3	0.4
CCN(CC)C(=O)OCCc1cc2ccccc2c(=O)o1	-17.6	-7.8	-7.2	-17.4	·	-3.9	0.6	0.2
COC(=O)C(C)Sc1nc2c(c(=O)n(C)c(=O)n2C)n1CCC(C)C (stereo not drawn)	-9.5	-3.3	-8.2	24.2	1.8	4.3	·	·
COc1cccc(-c2c(C(=O)N/N=C/c3sccc3C)nnn2-c2nonc2N)c1	3.5	0.2	23.9	18.9	·	3.0	12.1	-0.7
Fc1cccc(-c2nnn3c2nc(Cl)c2ccccc23)c1	-20.4	-36.8	-47.2	-44.5	14.0*	-74.8	6.4	3.8*
O=C(c1cc2c(c(-c3cccc(-c4ccncc4)c3)n1)[C@H](CCO)N(C(=O)c1ccc3c(c1)OCO3)C2)N1CCOCC1	-8.7	11.1	-3.2	·	-4.3	·	·	·
O=C(NN1C(=O)/C(=C/c2cccs2)SC1=S)c1ccncc1	3.9	9.4	8.2	17.9	0.7	-12.1	·	·
COc1ccc(C(=O)N/N=C/c2cc3ccccc3[nH]c2=O)cc1	-4.3	8.7	-0.2	-0.1	·	-0.9	60.2*	-0.2
SMILES	NR2F2 inh	NR5A2 inv ag	SRC2 inh	NCOA3 inh	GalR3 antag	SRC1 inh	GalR3 conf	CNG parental
Cc1ccc(CNC(=O)c2ccc(N3CCC4(CC3)CC(c3cccc(Br)c3)=NO4)c(NC(=O)c3ccccc3)c2)cc1	-52.8	5.2	15.8	5.5	13.8*	-4.9	22.9*	0.7
CCN1C(=O)[C@@H]2[C@@H](c3ccc(-c4ccc(Cl)c(Cl)c4)c(OC)c3)N3CCCC[C@@]3(C(=O)OC)[C@@H]2C1=O	7.6	-2.7	13.5	-17.0	13.1*	-1.5	-6.8	1.9*
CCOc1cccc(Nc2cc3n(c(=O)n2)CCc2cc(OC)c(OC)cc2-3)c1	-16.4	10.1	-32.8	-16.6	16.5*	-19.7	56.2*	0.2
CC(C)CN1C(=O)[C@@]2(CC(=O)N(C)C2c2ccccc2)c2cc(-n3cc(CCc4ccccc4)nn3)ccc21 (stereo partly drawn)	-33.7	·	8.4	·	·	·	·	·
O=C(Cn1nc(C(=O)O)c2ccccc2c1=O)Nc1cccc(S(=O)(=O)N2CCCCC2)c1	12.9	-5.6	-4.6	-14.2	13.0*	-31.7	58.4*	-1.4
O=C(Nc1ccncc1)c1ccc2c(c1)C(=O)N(C1CCCCC1)C2=O	21.2	33.4	17.3	5.8	45.9*	18.1	57.4*	-0.6
CC1=NNC(=O)/C1=C\c1cn(-c2ccccc2)nc1-c1ccccc1	13.6	8.1	-12.6	2.9	48.2*	-23.0	55.0*	0.0
O=C(NCCc1ccccc1)c1ccc(Cl)c(S(=O)(=O)N2CCCC2)c1	·	-16.5	·	-45.3	·	-26.0	·	·
Cc1c(C(=O)N2CCc3ccccc32)cnn1C	-13.0	-17.3	-17.5	0.8	·	5.5	5.7	-0.1
Cc1onc(-c2ccccc2)c1C(=O)NC(=S)NNC(=O)c1ccc(O)cc1	-2.0	-17.7	4.3	-0.5	·	1.5	2.4	0.2
CC(C)c1[nH]nc2c1C(c1ccccc1)NC2=O (stereo not drawn)	6.0	·	-5.4	·	-6.1	·	·	·
CN(Cc1ccccc1)C(=O)OCc1cn(Cc2cccc(Cl)c2)nn1	-5.8	·	-16.8	·	·	·	·	·
O=C1C(C=NC2CC2)=C(O)c2ccccc21	-32.6	-40.0	-6.3	-21.3	13.5*	-37.4	3.6	0.1
Cc1cc2ccccn2c1C(=O)Nc1cccc(Cl)c1	-30.9	4.8	3.5	-19.9	12.8*	-27.0	10.7	0.1
COc1ccc(Oc2c(Cl)cnn(-c3ccc(C(C)C)c(C)c3)c2=O)cc1	-21.4	·	·	·	·	·	·	·
O=C(N[C@H](Cc1ccccc1)C(=O)NCc1ccco1)[C@H]1O[C@@H](n2ccc(=O)[nH]c2=O)[C@H](O)[C@@H]1O	-4.9	·	-10.8	·	-4.4	·	·	·

Source: PubChem (The Scripps Research Institute Molecular Screening Center)
